# Screens as filed in PubChem.
# A selection: hits, their analogues and other compounds. The true share with any hit is near 1%.
# Eya2 phos inh: blocks the phosphatase activity of human Eya2; O00167; recombinant Eya2, OMFP fluorescence dephosphorylation (OMFP is methylfluorescein phosphate); Potency, µM (highest dose often 76.9 µM), for the others: at the top dose activity, negative = inhibition, usual class: inhibitors; actives 0.006% (n = 330,000); AID 488837
#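 Eya2 protein (added as 0.2 uM solution) was preincubated with compound for 10 min at ambient temperature in 50 mM HEPES pH 7.5, 50 mM NaCl, 5 uM MgCl2, 0.05% BSA, 1 mM DTT. OMFP (added at 50 uM) then reacted 10 min; fluorescence read at 485/525 nm.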
# TrxR1 substrate: rat thioredoxin reductase 1 substrate activity; actives 0.01% (n = 390,000); purified TrxR1 substrate turnover, NADPH consumption readout; Potency, µM (series often up to 114 µM), for the others: at the top dose activity change, negative = substrate turnover; O89049; further: nearly all actives have a fitted effect of over 50% in size
#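 Rat TrxR1, dispensed at 90 nM, was prereduced with 400 uM NADPH (final) for 5 min at ~22 deg C, then incubated with compound 15 min before 400 uM selenite. A first-read NADPH fluorescence drop versus no-compound background flagged substrates.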
# USP2a inh: USP2a (human) protease inhibition; USP2 core, Ub-CHOP2 coupled fluorogenic reporter, 485/531; Potency, µM (doses to about 38.3 µM), inactives show at the highest dose activity change, negative = inhibition, most hits filed as inhibitors; actives 0.01% (n = 330,000); O75604;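 further: plate controls were DMSO wells for no effect and full inhibition by NEM control for full effect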
#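 Cell-free coupled assay: 10nM USP2 core preincubated 30min RT with compound in Tris-HCl pH 8.0/CaCl2/CHAPS buffer, then 25nM Ub-CHOP2 and 25nM reporter substrate; fluorescence (Ex 485/Em 531) read after 60min RT, normalized to NEM inhibition, concentration-response curves fitted.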
# RGS4 inhibitor: human RGS4 inhibition; P49798; Transcreener GDP fluorescence polarization, RGS4-accelerated GTP hydrolysis; Potency, µM (top dose mostly 114 µM), without a hit: at the top dose activity change, negative = inhibition, hits mostly inhibitors; actives 0.039% (n = 390,000); further: nearly all actives have a fitted effect of over 75% in size
# Target sequence (P49798 whole entry, looked up): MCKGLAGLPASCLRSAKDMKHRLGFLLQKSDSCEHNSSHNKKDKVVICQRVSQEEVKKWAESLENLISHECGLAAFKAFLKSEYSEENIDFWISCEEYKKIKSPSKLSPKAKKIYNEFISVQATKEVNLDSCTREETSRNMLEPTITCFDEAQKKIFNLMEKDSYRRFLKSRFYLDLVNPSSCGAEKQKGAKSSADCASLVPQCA
#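 MLSMR compounds (23 nl, pin-transferred) preincubated 10 min at room temperature with a 500nM (2x) first reagent, then RGS4 at 900nM (2x) plus Transcreener GDP mix added; fluorescence polarization (620/688 nm) read before and after 90 min at 30 °C.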
# GALK inh: blocks human galactokinase activity; Purified GALK, Kinase-Glo residual ATP luminescence; AID 1868; actives 0.007% (n = 270,000); P51570; Potency, µM (doses to about 57.5 µM), without a hit: top-dose activity change, negative = inhibition, hits mostly inhibitors
# Target sequence (P51570 whole entry, looked up): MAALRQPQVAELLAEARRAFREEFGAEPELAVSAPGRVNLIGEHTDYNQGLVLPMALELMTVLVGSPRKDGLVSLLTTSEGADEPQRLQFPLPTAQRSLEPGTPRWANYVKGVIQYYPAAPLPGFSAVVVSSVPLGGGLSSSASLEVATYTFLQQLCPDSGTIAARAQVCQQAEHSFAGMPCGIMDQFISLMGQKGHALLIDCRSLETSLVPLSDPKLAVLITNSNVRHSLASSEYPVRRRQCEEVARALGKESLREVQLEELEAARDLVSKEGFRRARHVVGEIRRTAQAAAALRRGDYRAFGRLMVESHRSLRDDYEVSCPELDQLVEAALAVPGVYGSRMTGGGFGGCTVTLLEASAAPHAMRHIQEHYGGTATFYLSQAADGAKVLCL
#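 Compounds were pin-transferred into ATP buffer (35 uM final), then GALK plus galactose (5 nM, 100 uM final) was added. After 1 h at room temperature, Kinase-Glo Plus was added and luminescence read after 10 min.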
# TrxR1 inh: blocks rat thioredoxin reductase 1; recombinant rTrxR1, NADPH fluorescence consumption, selenite substrate; Potency, µM (top dose mostly 114 µM), inactives show top-dose activity change, negative = inhibition, most hits filed as inhibitors; actives 1% (n = 390,000); AID 588453; further: nearly all actives have a fitted effect of over 65% in size
#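 Rat TrxR1 (90 nM in the dispensed reagent) was pre-reduced with 400 uM NADPH for 5 min at room temperature, then incubated with compound for 15 min. After 400 uM selenite was added, NADPH fluorescence (Ex 340/Em 450 nm) was followed for 8 min.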
# * = called active by the depositor; ? = inconclusive; nt = no result given; [ ] = another dose, or the depositor's remark. The call rests on the fitted dose curve; in most records, active means well fitted curve in the direction sought with a large enough effect; inconclusive means small, poorly fitted or top-dose-only effect, or another doubt; inactive means no such curve, though single readings can be large; an effect the other way counts as inactive or inconclusive. Unless noted, on the % scale 0 is the no-effect control and ±100 the full control effect; potency means the concentration at half of the fitted maximal effect.
SMILES,Eya2 phos inh,TrxR1 substrate,USP2a inh,RGS4 inhibitor,GALK inh,TrxR1 inh
O=C(CCl)Nc1cc(S(=O)(=O)N2CCCCCC2)ccc1Cl,-14%,-11%,0%,-22%,-3%,7.9µM*
Cc1ccccc1C(=O)Nc1nnc(S(=O)(=O)N(C)Cc2ccco2)s1,?,4%,-9%,-26%,0%,45µM*
O=C(Cc1ccccc1)Nc1cccc(N2C(=O)C=CC2=O)c1,1%,0%,0%,?,2%,3.5µM*
Cn1nc(-c2ccccc2)nc1-c1ccccc1,13%,-4%,1%,-26%,nt,9%
COc1ccc(C2=NO[C@@H]3C(=O)N(c4ccc5c(c4)OCCO5)C(=O)[C@H]23)cc1OC,3%,-5%,0%,4%,-1%,-16%
C=C1CN(CC(=O)OC)S(=O)(=O)c2ccccc21,-3%,6%[57.1 µM],-4%,1%,3%,?
N#CC(C#N)=Cc1ccc(NC(=O)c2ccc(Br)cc2)cc1,-2%,4%,8%,-40%,-1%,13µM*
CN(CC(=O)Nc1ccc(N2CCOCC2)cc1)CC(=O)Nc1ccc(N2CCOCC2)cc1,3%,-2%,4%,23%,-1%,15%
Cc1ccccc1C(=O)Oc1cc(N)n(S(C)(=O)=O)n1,-4%,1%[57.1 µM],2%,14%,7%,4%[57.1 µM]
O=C(COC(=O)c1ccc([N+](=O)[O-])o1)NCc1ccc(F)cc1,-23%,-5%,4%,7%,nt,?
CC1(C)CC(=O)C(=Cc2cn(-c3ccccc3)nc2-c2ccccc2)C(=O)C1,nt,-5%,nt,-51%,nt,?
CC(=O)C[n+]1cccc(Br)c1,nt,9%[0.0914 µM],nt,nt,nt,11%
Cc1nc2c(-c3ccc(F)cc3)c(C)nn2c(C)c1CCC(=O)NC(C)CCc1ccco1 (stereo not drawn),-1%,-6%,-2%,?,-2%,79µM*
CC(NC(=O)/C(C#N)=C1\N=C(NC(=O)c2ccco2)c2ccccc21)c1ccccc1 (stereo not drawn),56µM*,-7%,-2%,4%,-1%,-16%
COC(=O)c1ccc2c(c1)C(C)(C)C(/C=C/c1ccc(O)cc1)=[N+]2C,9%,64%,0%,?,0%,56µM*
Clc1cccc[n+]1CCCCCC[n+]1ccccc1Cl,nt,-8%,nt,nt,nt,56µM*
Brc1ccc(-c2csc(N3CCCCC3)n2)cc1,-2%,nt,0%,nt,nt,nt
C=C[C@H](CC(C)C)N(Cc1ccccc1)S(=O)(=O)N(Cc1ccccc1)[C@H](C=C)CC(C)C,nt,1%,nt,nt,nt,34%
CCC1=NN2C(=N)/C(=C\c3ccc(SCc4ccco4)o3)C(=O)N=C2S1,7%,-17%,1%,?,4%,-29%
COc1ccccc1N1C(=O)CC(Nc2ccc(N3CCOCC3)cc2)C1=O (stereo not drawn),25%,6%[57.1 µM],-4%,-39%,3%,7.9µM*
CC1CCC/C(=C\Nc2ccc(O)cc2)C1=O (stereo not drawn),16%,-14%,-2%,?,7%,20µM*
COc1ccc(N2C(=O)c3ccccc3NC2c2ccc(OC)c(COc3ccc(NC(C)=O)cc3)c2)cc1 (stereo not drawn),nt,9%[0.0914 µM],nt,29%,nt,14%
CN(CC(=O)O)c1ccc(C=O)cc1,nt,-20%,nt,nt,nt,-10%
CCN(CC)CCC(=O)N1C/C(=C/c2ccccc2)C(=O)/C(=C\c2ccccc2)C1,nt,9%[57.1 µM],nt,?,nt,-62%[57.1 µM]
Nc1ccc(Cc2ccc(C=O)cc2)cc1,nt,6%,nt,nt,nt,28%
SMILES,Eya2 phos inh,TrxR1 substrate,USP2a inh,RGS4 inhibitor,GALK inh,TrxR1 inh
CCn1c(SCc2nc3ccccc3nc2C)nnc1-c1cccs1,-31%,-2%,8%,8%,-1%,-5%
C#CCNC(=O)C1=C[C@@H](C)[C@H](CCCO)[C@@H](OCC)O1,nt,-2%[57.1 µM],nt,-2%,nt,18µM*
COc1ccc(C(=O)/C=C/C(=O)N(CC(=O)NCCC(C)C)Cc2cccs2)c(O)c1,-15%,-5%,0%,-12%[56.9 µM],-1%,2.8µM*
Cn1c2c(c3cnc4cc(Cl)ccc4c31)CNCC2,nt,7%,nt,5%,nt,15%
Cc1cc(Cl)ccc1OCCCC(=O)N1CCN(C(=O)c2ccco2)CC1,3%,-1%[57.1 µM],-1%,-20%,7%,28µM*
O=C(OCc1nc(-c2ccccc2)oc1COC(=O)c1ccco1)c1ccco1,3%,5%,0%,-20%,-2%,3.2µM*
CSC1=C(C#N)C(=O)NC(c2ccccc2O)S1 (stereo not drawn),-4%,-2%[57.1 µM],0%,-38%,-15%,?
CC(=O)c1ccc(NCCC(=O)c2ccccc2)cc1,0%,-9%,1%,10%,3%,50µM*
CCc1ccc(-c2nc(CS(=O)CC(=O)NCc3ccc(F)cc3)c(C)o2)cc1 (stereo not drawn),nt,2%[57.1 µM],nt,-12%,nt,14%[57.1 µM]
Cn1ncc(S(=O)(=O)Cc2ccccc2)c(Cl)c1=O,2%,10%[57.1 µM],0%,-17%,2%,1.1µM*
O=C(N/N=C\c1ccc(Sc2ccccn2)o1)c1cccc(Br)c1,3.2µM*,-4%,-2%,-10%,0%,-16%
CN(C)c1ccc(N=Nc2ccc(/C=C/c3ccnc4ccccc34)cc2)cc1,nt,-13%,nt,nt,nt,?
O=C(c1ccco1)N1CCN(C(=O)c2cc(-c3ccccc3)nc3ccccc23)CC1,-6%,5%[57.1 µM],1%,3%,nt,-5%[57.1 µM]
COc1ccc(N/C(=C/[N+](=O)[O-])SC)cc1,?,3%[57.1 µM],-1%,-18%,11%,7.1µM*
Nc1ccc2c(c1)C(=O)c1ccccc1-2,nt,0%,nt,17%,nt,20%
CCCCCCCN(C(=O)CCl)c1ccccc1C,6%,0%,0%,-14%,0%,79µM*
